# Experimental data taken from PubChem BioAssay (Tox21).
# A number with no mark means an inactive call. Inconclusive results are not listed. A call without a number means that no potency is given here. Calls of active or inactive are those of the source. Unless noted, the call rests on the fitted dose curve.
# Tests used:
# [1] = qHTS assay to identify small molecule antagonists of the sonic hedgehog signaling (Shh) pathway (AID 1259369); further: nearly all actives have a fitted effect of over 45% in size
# In short: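 Antagonist mode: compound added to 3T3 Gli1-Luc cells followed by conditioned-medium stimulation, 24 h at 37 C, 5% CO2. Inhibition taken as loss of Gli1-driven luciferase luminescence.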
# [2] = molecular target: Estrogen receptor beta (Homo sapiens) (UniProt Q92731); experiment: qHTS assay to identify small molecule agonists of the estrogen receptor beta (ER-beta) signaling pathway (AID 1259377; active means well fitted activation curve with a large enough effect in the signal ratio in the repeat runs, not every such curve was filed as active; the % refers to the signal ratio)
# Chain of Estrogen receptor beta (Homo sapiens) (Q92731 whole entry, looked up): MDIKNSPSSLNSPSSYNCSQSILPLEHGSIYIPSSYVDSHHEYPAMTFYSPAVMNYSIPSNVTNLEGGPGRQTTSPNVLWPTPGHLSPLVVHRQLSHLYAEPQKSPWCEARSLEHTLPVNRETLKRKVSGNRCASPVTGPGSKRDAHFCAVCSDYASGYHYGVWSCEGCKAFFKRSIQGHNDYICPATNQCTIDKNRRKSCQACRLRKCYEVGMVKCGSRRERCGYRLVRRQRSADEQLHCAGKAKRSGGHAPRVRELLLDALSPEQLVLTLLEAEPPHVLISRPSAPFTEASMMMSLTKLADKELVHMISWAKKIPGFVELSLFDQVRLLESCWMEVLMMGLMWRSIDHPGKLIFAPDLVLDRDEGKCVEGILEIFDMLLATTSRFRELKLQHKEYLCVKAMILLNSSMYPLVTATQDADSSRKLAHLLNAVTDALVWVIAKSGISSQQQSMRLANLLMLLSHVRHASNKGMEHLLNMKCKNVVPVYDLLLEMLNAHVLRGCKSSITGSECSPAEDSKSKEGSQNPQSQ
# In short: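 qHTS in ER-beta-UAS-bla HEK293T cells: 6 hr settling, then 16 hr compound at 37C, then LiveBLAzer substrate 2 h at RT before fluorescence reading.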
# [3] = qHTS assay to identify small molecule agonists of the estrogen receptor beta (ER-beta) signaling pathway - cell viability counter screen (AID 1259380; active means well fitted curve in the direction sought with a large enough effect in the repeat runs; an effect the other way counts as inactive or inconclusive; further: nearly all actives have a fitted effect of over 30% in size)
# In short: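 Cell viability counter screen: CellTiter-Glo luminescence (30 min, room temperature) measured in the same wells as the beta-lactamase readout, after 16 hr compound exposure at 37C of ER-beta-bla HEK293T cells in 2% charcoal-stripped FBS medium.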
# [4] = qHTS assay to identify small molecule antagonists of the estrogen receptor beta (ER-beta) signaling pathway - cell viability counter screen (AID 1259382; active means well fitted curve in the direction sought with a large enough effect in the repeat runs; an effect the other way counts as inactive or inconclusive;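 further: HEK293T cells carrying ER-beta-UAS-bla reporter stimulated with estradiol; series mostly up to about 92 µM; nearly all actives have a fitted effect of over 55% in size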)
# In short: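 Cytotoxicity was measured in the same wells by CellTiter-Glo luminescence after 30 min at room temperature. Cells were ER-beta-bla HEK293T in charcoal-stripped serum, given compound together with 1 nM E2 and incubated 16 h at 37C.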
# [5] = molecular target: Estrogen receptor (Homo sapiens) (UniProt P03372); experiment: qHTS assay to identify small molecule agonists of the estrogen receptor alpha (ER-alpha) signaling pathway in the presence of an antagonist (AID 1259383); further: top concentration of the series differs between compounds; nearly all actives have a fitted effect of over 15% in size
# Chain of Estrogen receptor (Homo sapiens) (P03372 whole entry, looked up): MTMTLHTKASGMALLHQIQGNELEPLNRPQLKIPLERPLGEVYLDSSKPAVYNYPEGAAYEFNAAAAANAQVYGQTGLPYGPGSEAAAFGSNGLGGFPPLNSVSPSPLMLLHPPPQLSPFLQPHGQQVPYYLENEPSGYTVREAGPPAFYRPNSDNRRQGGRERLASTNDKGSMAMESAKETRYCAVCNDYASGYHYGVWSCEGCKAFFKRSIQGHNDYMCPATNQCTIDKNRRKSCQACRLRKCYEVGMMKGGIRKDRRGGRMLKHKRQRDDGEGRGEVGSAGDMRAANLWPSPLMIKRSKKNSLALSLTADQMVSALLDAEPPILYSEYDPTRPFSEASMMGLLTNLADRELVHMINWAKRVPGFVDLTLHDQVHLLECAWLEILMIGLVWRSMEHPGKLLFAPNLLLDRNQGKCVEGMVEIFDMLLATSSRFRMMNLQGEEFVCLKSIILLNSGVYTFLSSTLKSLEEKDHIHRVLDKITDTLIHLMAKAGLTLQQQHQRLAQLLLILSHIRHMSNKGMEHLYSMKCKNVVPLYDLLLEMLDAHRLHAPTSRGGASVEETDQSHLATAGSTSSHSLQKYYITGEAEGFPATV
# In short: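 Agonist-mode confirmation run in the presence of 10.0nM (final) ICI-182,780 antagonist. The reporter was ERE-driven luciferase in VM7Luc4E2 cells, grown in charcoal-stripped serum. Cells were exposed to 15-concentration compound series for 22hr, then ONE-Glo luminescence was read.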
# [6] = qHTS assay to identify small molecule agonists or antagonists of the thyroid stimulating hormone receptor (TSHR) signaling pathway - wild type cell line counter screen (AID 1259384)
# In short: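 Counter screen in untransfected Hek293: compounds (15-point titration, triplicate) plus phosphodiesterase inhibitor Ro20-1724 added after 18 h plating; 30 min RT. Intracellular cAMP via competitive d2/cryptate immunoassay, 1 h incubation.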
# [7] = molecular target: Thyrotropin receptor (Homo sapiens) (UniProt P16473); experiment: qHTS assay to identify small molecule antagonists of the thyroid stimulating hormone receptor (TSHR) signaling pathway (AID 1259385); further: nearly all actives have a fitted effect of over 20% in size
# Chain of Thyrotropin receptor (Homo sapiens) (P16473 whole entry, looked up): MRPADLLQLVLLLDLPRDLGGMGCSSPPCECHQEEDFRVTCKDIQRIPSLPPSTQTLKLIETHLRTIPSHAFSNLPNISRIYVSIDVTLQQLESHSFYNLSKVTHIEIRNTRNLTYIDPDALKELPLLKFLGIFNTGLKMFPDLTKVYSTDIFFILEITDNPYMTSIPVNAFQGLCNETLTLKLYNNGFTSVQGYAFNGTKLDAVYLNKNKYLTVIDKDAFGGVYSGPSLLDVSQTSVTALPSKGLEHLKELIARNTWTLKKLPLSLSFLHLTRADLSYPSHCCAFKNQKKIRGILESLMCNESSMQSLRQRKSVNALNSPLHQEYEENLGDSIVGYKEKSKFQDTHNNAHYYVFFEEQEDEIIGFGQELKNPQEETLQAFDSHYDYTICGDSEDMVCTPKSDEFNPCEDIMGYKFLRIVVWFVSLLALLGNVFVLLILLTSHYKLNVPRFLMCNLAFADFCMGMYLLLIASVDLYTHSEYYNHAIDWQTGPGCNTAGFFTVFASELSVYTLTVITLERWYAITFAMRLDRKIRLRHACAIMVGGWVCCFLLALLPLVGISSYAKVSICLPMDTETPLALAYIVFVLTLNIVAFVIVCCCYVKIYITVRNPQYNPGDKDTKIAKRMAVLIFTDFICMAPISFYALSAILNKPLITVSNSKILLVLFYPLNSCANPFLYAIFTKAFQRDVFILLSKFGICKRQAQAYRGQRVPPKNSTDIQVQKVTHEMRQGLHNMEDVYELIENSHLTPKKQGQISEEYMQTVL
# In short: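 Antagonist mode: compound-treated TSHR-expressing HEK293 cells were stimulated with 1.5 ng/mL TSH (final) in presence of Ro20-1724 for 30 min at RT. HTRF cAMP detection after 1 h; each compound tested at 15 concentrations, triplicate.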
# [8] = qHTS assay to identify small molecule agonists of the estrogen receptor alpha (ER-alpha) signaling pathway in the presence of an antagonist - cell viability counter screen (AID 1259386; active means well fitted curve in the direction sought with a large enough effect in the repeat runs; an effect the other way counts as inactive or inconclusive; further: series mostly up to about 92 µM; nearly all actives have a fitted effect of over 30% in size)
# In short: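 Compounds tested at 15 concentrations for 22 h at 37C alongside 10.0nM (final) ICI-182,780 antagonist, in VM7Luc4E2 cells grown in phenol red-free, charcoal-stripped medium. Viability read by CellTiter-Fluor fluorescence after 1 h reagent incubation.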
# [9] = molecular target: Progesterone receptor (Homo sapiens) (UniProt P06401); experiment: qHTS assay to identify small molecule agonists of the progesterone receptor (PR) signaling pathway (AID 1346784); further: nearly all actives have a fitted effect of over 30% in size
# Chain of Progesterone receptor (Homo sapiens) (P06401 whole entry, looked up): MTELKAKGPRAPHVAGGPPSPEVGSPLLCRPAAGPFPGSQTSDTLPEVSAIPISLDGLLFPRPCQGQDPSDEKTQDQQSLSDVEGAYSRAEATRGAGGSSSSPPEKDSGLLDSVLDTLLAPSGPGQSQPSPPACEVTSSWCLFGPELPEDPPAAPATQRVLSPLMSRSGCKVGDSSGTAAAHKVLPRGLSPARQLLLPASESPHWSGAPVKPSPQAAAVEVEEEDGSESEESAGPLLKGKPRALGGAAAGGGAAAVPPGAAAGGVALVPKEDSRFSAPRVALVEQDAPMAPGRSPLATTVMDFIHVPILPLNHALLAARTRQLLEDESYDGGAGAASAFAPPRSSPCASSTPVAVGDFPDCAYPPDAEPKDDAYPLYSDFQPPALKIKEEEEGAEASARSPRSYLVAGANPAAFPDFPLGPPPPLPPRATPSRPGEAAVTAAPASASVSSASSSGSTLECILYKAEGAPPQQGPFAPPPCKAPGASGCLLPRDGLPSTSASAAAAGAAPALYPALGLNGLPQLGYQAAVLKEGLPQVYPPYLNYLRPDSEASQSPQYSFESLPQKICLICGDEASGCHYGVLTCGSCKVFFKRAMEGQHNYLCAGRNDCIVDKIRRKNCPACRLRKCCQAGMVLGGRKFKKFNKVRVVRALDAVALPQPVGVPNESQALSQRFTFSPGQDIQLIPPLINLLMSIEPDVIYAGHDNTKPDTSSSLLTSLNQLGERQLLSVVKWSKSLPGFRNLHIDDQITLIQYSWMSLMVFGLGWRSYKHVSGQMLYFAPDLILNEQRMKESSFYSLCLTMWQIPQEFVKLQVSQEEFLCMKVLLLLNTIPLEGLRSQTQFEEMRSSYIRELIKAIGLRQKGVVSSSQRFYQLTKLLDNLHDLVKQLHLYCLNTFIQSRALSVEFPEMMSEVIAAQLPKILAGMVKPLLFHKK
# In short: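 Fluorescence from LiveBLAzer B/G FRET substrate cleavage (2 hr, RT) reported PR activation in PR-UAS-bla HEK 293T cells treated 16 hr at 37C/5% CO2 with compounds; medium contained 2% charcoal-stripped FBS.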
# [10] = molecular target: Progesterone receptor (Homo sapiens) (UniProt P06401); experiment: qHTS assay to identify small molecule antagonists of the progesterone receptor (PR) signaling pathway (AID 1346795; active means well fitted inhibition curve with a large enough effect in the signal ratio in the repeat runs, not every such curve was filed as active; the % refers to the signal ratio)
# In short: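 Fluorescence intensity measured 2 hr after adding beta-lactamase FRET substrate to PR-UAS-bla HEK293T cells that had been co-treated 16 hr with compound and 1 nM R5020 (final concentration) in 2% charcoal-stripped FBS.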
# [11] = qHTS assay to identify small molecule antagonists of the progesterone receptor (PR) signaling pathway - cell viability counter screen (AID 1346798; active means well fitted curve in the direction sought with a large enough effect in the repeat runs; an effect the other way counts as inactive or inconclusive; further: series mostly up to about 92 µM; nearly all actives have a fitted effect of over 50% in size)
# In short: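 CellTiter-Glo luminescence; PR-UAS-bla HEK293T, 3,000 cells/well; compound + R5020, 16 hr, 37C/5% CO2; 30 min RT before read.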
# [12] = qHTS assay to identify small molecule agonists of the progesterone receptor (PR) signaling pathway - cell viability counter screen (AID 1346799); further: nearly all actives have a fitted effect of over 45% in size
# In short: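 In parallel with the beta-lactamase readout, cytotoxicity toward PR-UAS-bla HEK293T cells was measured by CellTiter-Glo luminescence following 16 hr compound incubation in 2% charcoal-stripped FBS medium.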
# [13] = qHTS assay to identify small molecule antagonists of the TGF-beta/Smad signaling pathway - cell viability counter screen (AID 1346824; active means well fitted curve in the direction sought with a large enough effect in the repeat runs; an effect the other way counts as inactive or inconclusive; further: nearly all actives have a fitted effect of over 50% in size)
# In short: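 Cytotoxicity counter-screen run in the same wells as the beta-lactamase Smad reporter read: CellTiter-Glo luminescence after 30 min at room temperature. HEK 293T SBE-bla cells had 5 hr compound exposure at 37 C with TGF-beta1 (0.25 ng/mL stock).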
# [14] = qHTS assay to identify small molecule agonists of the TGF-beta/Smad signaling pathway - cell viability counter screen (AID 1346829; active means well fitted curve in the direction sought with a large enough effect in the repeat runs; an effect the other way counts as inactive or inconclusive; further: top concentration of the series differs between compounds; nearly all actives have a fitted effect of over 45% in size)
# In short: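 Tox21 qHTS format: SBE-bla HEK 293T cells treated with DMSO-dissolved compounds for 5 hr; CellTiter-Glo luminescence after 30 min at room temperature.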
# [15] = qHTS assay to identify small molecule agonists of the TGF-beta/Smad signaling pathway (AID 1346859; active means well fitted activation curve with a large enough effect in the signal ratio in the repeat runs, not every such curve was filed as active; the % refers to the signal ratio; further: series mostly up to about 77 µM)
# In short: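 After overnight seeding, SBE-bla HEK 293T cells are dosed with compounds in DMSO and kept 5 hr at 37 C, 5% CO2. LiveBLAzer-type FRET substrate is then applied for 2 hr at room temperature.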
# [16] = molecular target: Thyrotropin-releasing hormone receptor (Homo sapiens) (UniProt P34981); experiment: qHTS assay to identify small molecule antagonists of the thyrotropin-releasing hormone receptor (TRHR) signaling pathway (AID 1346877; active means well fitted inhibition curve with a large enough effect in the repeat runs, not every such curve was filed as active; further: series mostly up to about 51 µM)
# Chain of Thyrotropin-releasing hormone receptor (Homo sapiens) (P34981 whole entry, looked up): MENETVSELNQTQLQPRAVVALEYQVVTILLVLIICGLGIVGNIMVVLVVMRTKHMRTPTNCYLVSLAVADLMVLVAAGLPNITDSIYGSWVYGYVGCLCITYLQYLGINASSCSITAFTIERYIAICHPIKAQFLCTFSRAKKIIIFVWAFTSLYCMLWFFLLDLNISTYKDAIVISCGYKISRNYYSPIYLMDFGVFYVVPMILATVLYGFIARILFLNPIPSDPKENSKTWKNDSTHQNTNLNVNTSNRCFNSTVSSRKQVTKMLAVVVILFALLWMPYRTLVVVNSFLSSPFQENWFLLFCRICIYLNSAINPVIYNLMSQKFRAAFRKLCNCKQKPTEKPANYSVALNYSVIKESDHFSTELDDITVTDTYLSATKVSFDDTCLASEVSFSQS
# In short: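 Antagonist mode: after a 5 min room-temperature compound exposure, cells were stimulated with 1 nM (final) TRH. Dye-loaded TRHR-HEK293 cells were used, and calcium-dependent fluorescence was followed for 3 min, with 15-point titrations run in triplicate.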
# [17] = molecular target: Thyrotropin-releasing hormone receptor (Homo sapiens) (UniProt P34981); experiment: qHTS assay to identify small molecule agonists of the thyrotropin-releasing hormone receptor (TRHR) signaling pathway (AID 1346891); further: potency means the concentration at half of the fitted maximal effect;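 on activation: HEK293 cells expressing TRHR with calcium dye readout; series mostly up to about 58 µM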
# In short: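 Compounds were tested as agonists at 15 concentrations, in triplicate, on TRHR-Hek293 cells; calcium-sensitive dye fluorescence was recorded for 3 min following addition.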
# [18] = qHTS assay to identify small molecule agonists of the androgen receptor (AR) signaling pathway in the presence of an antagonist - cell viability counter screen (AID 1259379; active means well fitted curve in the direction sought with a large enough effect in the repeat runs; an effect the other way counts as inactive or inconclusive;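 further: MDA-kb2 human breast cancer cells carrying an MMTV luciferase reporter; series mostly up to about 92 µM; nearly all actives have a fitted effect of over 25% in size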)
# In short: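 Cytotoxicity counter-screen run in the same wells as the nilutamide-challenged (3.0 µM final) AR agonist assay in MDA-kb2 cells. Compounds tested at 15 concentrations for 16 h, 37 °C without CO2; CellTiter-Fluor fluorescence read.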
# [19] = molecular target: Androgen receptor (Homo sapiens) (UniProt P10275); experiment: qHTS assay to identify small molecule agonists of the androgen receptor (AR) signaling pathway in the presence of an antagonist (AID 1259381); further: nearly all actives have a fitted effect of over 15% in size
# Chain of Androgen receptor (Homo sapiens) (P10275 whole entry, looked up): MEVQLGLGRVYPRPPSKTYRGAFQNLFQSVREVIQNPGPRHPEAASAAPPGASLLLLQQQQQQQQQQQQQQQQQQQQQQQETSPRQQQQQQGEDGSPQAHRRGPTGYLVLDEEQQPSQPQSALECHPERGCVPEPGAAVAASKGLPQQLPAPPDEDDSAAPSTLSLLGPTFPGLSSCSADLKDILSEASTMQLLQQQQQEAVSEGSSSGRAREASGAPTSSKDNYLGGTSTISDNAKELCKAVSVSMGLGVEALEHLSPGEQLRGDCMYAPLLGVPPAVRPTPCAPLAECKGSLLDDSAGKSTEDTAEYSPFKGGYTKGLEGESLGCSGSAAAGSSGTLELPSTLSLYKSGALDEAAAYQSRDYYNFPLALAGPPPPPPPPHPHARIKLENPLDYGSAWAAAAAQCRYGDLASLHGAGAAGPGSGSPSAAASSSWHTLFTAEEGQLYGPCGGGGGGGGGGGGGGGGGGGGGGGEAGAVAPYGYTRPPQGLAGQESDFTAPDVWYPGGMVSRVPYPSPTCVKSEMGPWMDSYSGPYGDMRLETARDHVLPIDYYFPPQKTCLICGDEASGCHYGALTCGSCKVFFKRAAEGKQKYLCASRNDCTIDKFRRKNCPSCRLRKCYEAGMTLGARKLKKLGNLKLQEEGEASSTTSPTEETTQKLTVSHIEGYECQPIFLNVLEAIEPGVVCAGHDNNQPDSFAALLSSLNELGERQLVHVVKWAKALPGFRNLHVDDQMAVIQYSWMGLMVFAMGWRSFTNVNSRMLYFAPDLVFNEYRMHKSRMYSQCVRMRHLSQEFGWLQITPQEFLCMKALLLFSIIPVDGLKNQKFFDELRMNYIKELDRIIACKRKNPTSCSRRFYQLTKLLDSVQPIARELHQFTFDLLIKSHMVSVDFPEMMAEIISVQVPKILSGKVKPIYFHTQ
# In short: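 Agonist-mode confirmation run against 3.0 uM final nilutamide: compounds titrated at 15 concentrations onto MDA-kb2 MMTV-luciferase reporter cells. Luminescence measured with ONE-Glo following 16 hr incubation, 37C, 0% CO2.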
# [20] = molecular target: Estrogen receptor beta (Homo sapiens) (UniProt Q92731); experiment: qHTS assay to identify small molecule antagonists of the estrogen receptor beta (ER-beta) signaling pathway (AID 1259378; active means well fitted inhibition curve with a large enough effect in the signal ratio in the repeat runs, not every such curve was filed as active; the % refers to the signal ratio)
# In short: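 Antagonist mode: compounds added to beta-lactamase reporter HEK293T ER-beta-UAS cells stimulated with E2 (1nM final), 16 hr at 37C. LiveBLAzer B/G FRET substrate, 2 hours room temperature, fluorescence read-out.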
SMILES,Potency [1],Potency [2],Potency [3],outcome [4],outcome [5],outcome [6],outcome [7],Potency [8],Potency [9],Potency [10],Potency [11],Potency [12],outcome [13],outcome [14],outcome [15],outcome [16],Potency [17],Potency [18],Potency [19],Potency [20]
C=CCCCCCCCCC(=O)OCC,inactive,inactive,inactive,inactive,inactive,inactive,inactive,inactive,inactive,inactive,inactive,inactive,inactive,inactive,inactive,–,–,–,–,–
O=C1NC(=O)C2CC=CCC12 (stereo unspecified),inactive,inactive,inactive,inactive,–,inactive,–,inactive,inactive,–,–,inactive,inactive,–,inactive,inactive,inactive,–,–,–
N[C@@H](CCC(=O)O)C(=O)O,inactive,–,inactive,inactive,inactive,inactive,inactive,inactive,inactive,inactive,inactive,inactive,inactive,inactive,inactive,inactive,inactive,inactive,–,–
CCC(C)(CN(C)C)OC(=O)c1ccccc1 (stereo unspecified),inactive,inactive,inactive,inactive,–,–,–,inactive,inactive,inactive,inactive,inactive,inactive,inactive,inactive,–,–,–,–,–
NC(CCC(=O)O)C(=O)O (stereo unspecified),inactive,–,inactive,inactive,inactive,inactive,inactive,inactive,inactive,inactive,inactive,inactive,inactive,inactive,inactive,inactive,inactive,inactive,–,–
CCCc1ncc(C[n+]2ccccc2C)c(N)n1,inactive,inactive,inactive,inactive,–,–,–,inactive,inactive,inactive,inactive,–,inactive,inactive,inactive,inactive,inactive,inactive,–,–
O=S(=O)(O)c1cccc(S(=O)(=O)O)c1,inactive,–,inactive,inactive,inactive,inactive,inactive,inactive,inactive,inactive,inactive,–,inactive,inactive,inactive,–,–,inactive,inactive,–
CNCCO,inactive,inactive,–,inactive,–,inactive,inactive,inactive,inactive,inactive,inactive,inactive,inactive,inactive,inactive,inactive,inactive,inactive,–,–
NC(=O)NC1N=C([O][Al])NC1=O (stereo unspecified),inactive,–,inactive,inactive,–,inactive,inactive,inactive,inactive,inactive,–,inactive,inactive,–,inactive,inactive,inactive,inactive,inactive,–
COCCOC[C@H](CC1(C(=O)NC2CCC(C(=O)O)CC2)CCCC1)C(=O)Oc1ccc2c(c1)CCC2 (stereo partly specified),inactive,inactive,inactive,inactive,inactive,inactive,inactive,–,inactive,inactive,inactive,inactive,inactive,inactive,inactive,–,11 µM (active),–,inactive,–
CNC(=O)Nc1ccc(Cl)c(Cl)c1,inactive,–,–,inactive,inactive,inactive,inactive,inactive,inactive,–,inactive,inactive,inactive,–,inactive,inactive,inactive,inactive,inactive,inactive
CC(CO)(CO)[N+](=O)[O-],inactive,–,inactive,inactive,inactive,inactive,inactive,inactive,inactive,inactive,inactive,inactive,inactive,inactive,inactive,inactive,inactive,inactive,–,inactive
CCCCN(CCC(=O)OCC)C(C)=O,inactive,inactive,inactive,inactive,inactive,inactive,inactive,inactive,inactive,inactive,inactive,inactive,inactive,inactive,inactive,inactive,inactive,–,–,–
CO[C@@]1(NC(=O)CSC[C@@H](N)C(=O)O)C(=O)N2C(C(=O)O)=C(CSc3nnnn3C)CS[C@@H]21,inactive,–,inactive,inactive,inactive,inactive,inactive,inactive,inactive,inactive,inactive,inactive,inactive,inactive,inactive,inactive,inactive,inactive,inactive,–
CC1=NN(c2cccc(S(=O)(=O)O)c2)C(=O)C1,inactive,–,inactive,inactive,inactive,inactive,inactive,inactive,inactive,inactive,–,–,inactive,inactive,inactive,inactive,inactive,inactive,inactive,–
CO[Si](C)(OC)c1ccccc1,inactive,–,inactive,inactive,inactive,inactive,inactive,inactive,inactive,inactive,inactive,inactive,inactive,inactive,inactive,inactive,inactive,inactive,–,–
CCCCCCC#CC(=O)OC,inactive,inactive,inactive,inactive,–,–,–,inactive,inactive,inactive,inactive,inactive,inactive,inactive,inactive,inactive,inactive,–,–,–
Cc1cccc(C)c1NC(=O)CC12CCCN1CCC2,inactive,inactive,inactive,inactive,inactive,inactive,inactive,inactive,inactive,inactive,inactive,–,inactive,inactive,inactive,inactive,inactive,–,–,–
